# Shown are actives, neighbours in structure and some others; about 1.3% of the full set was active somewhere.
# AGP1 TOR yeast = modulators of TOR pathway AGP1-GFP in S. cerevisiae | S. cerevisiae AGP1-GFP multiplex flow cytometry, 3 h; GFP as percent of DMSO wells | GFP response vs DMSO, % at 10 µM | hit rate 0.02% among 320,000;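 active = GFP response relative to DMSO above a set limit, near screen average plus 3 SD, cut at about 150% in these data; inconclusive = fewer than 70 cells counted for the yeast strain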;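 note: median GFP channel fluorescence of the gated AGP1 strain per well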
# LAP4 TOR yeast = alters LAP4-GFP fluorescence in TOR pathway yeast screen; hit rate 0.34% among 320,000; AID 2023; S. cerevisiae LAP4-GFP multiplex, flow cytometry GFP, 3 h; median GFP as percent of DMSO wells; GFP response vs DMSO, % at 10 µM;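 active = GFP response vs DMSO above a set limit, about the screen mean plus 3 SD, cut at about 150% in these data; inconclusive = under 70 cell events counted for the yeast strain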
# Efflux pump mplx = inhibitors of Candida antifungal efflux pumps expressed in yeast. S. cerevisiae Candida pump triplex, Nile Red efflux. inhibition, % at 10 µM. hit rate 0.44% among 330,000. AID 485275;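 active = plate passing quality check with inhibition over a set limit, or well fluorescence over plate mean plus 4 SD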;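 note: Nile Red retained in pooled yeast measured as flow cytometry median fluorescence; 0% = buffer negative control and 100% = Enniatin B positive control; higher means more Nile Red kept so more efflux inhibition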
# CIT2 TOR yeast = yeast TOR pathway CIT2-GFP modulation; S. cerevisiae CIT2-GFP strain, flow cytometry, 3 h; 100 means same as DMSO wells; GFP response vs DMSO, % at 10 µM; hit rate 0.065% among 320,000; AID 2029;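 active = GFP response relative to DMSO above a set limit, near the screen mean plus 3 SD, cut at about 150% in these data; inconclusive = Fewer than 70 cells measured for a yeast strain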;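 note: ratio of well median GFP fluorescence to mean of DMSO wells on the plate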
# RPL19A-GFP yeast = yeast TOR pathway RPL19A-GFP modulation; S. cerevisiae RPL19A-GFP strain, flow cytometry, 3 h; stronger effect = lower value; percent response vs DMSO, % at 10 µM; hit rate 0.3% among 330,000; AID 2025;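 active = percent response vs DMSO below 50%; inconclusive = fewer than 70 events counted for the yeast strain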;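 note: median channel GFP fluorescence of the barcoded RPL19A-GFP strain; ratio of sample median GFP to plate DMSO average so 100% = DMSO; lower means less RPL19A-GFP as with rapamycin TOR inhibition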
# MEP2 TOR yeast = modulators of TOR pathway MEP2-GFP in S. cerevisiae; AID 2016; GFP response vs DMSO, % at 10 µM; hit rate 0.51% among 330,000; S. cerevisiae MEP2-GFP strain, flow cytometry GFP, 3 h; 100% = DMSO control level;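 active = GFP response versus DMSO above a set limit, roughly screen mean plus 3 SD, cut at about 180% in these data; inconclusive = fewer than 70 cells counted for a yeast strain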;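 note: median GFP fluorescence of the barcode-gated MEP2-GFP cells per well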
# Numbers without * were called inactive; ? = inconclusive; . = no result shown; [ ] = another dose, or the depositor's remark.
SMILES,AGP1 TOR yeast,LAP4 TOR yeast,Efflux pump mplx,CIT2 TOR yeast,RPL19A-GFP yeast,MEP2 TOR yeast
O=C1OCCC1Sc1nnc(-c2ccco2)o1 (configuration not stated),108,113,0,102,98,102
CCCCOC(=O)c1ccc(NC(=S)NC(=O)c2c(Cl)cnn2CC)cc1,.,83,0,?,39*[may fluoresce violet],406*[may fluoresce violet]
OC(COCc1ccccc1)CN1CCCCC1 (configuration not stated),98,91,0,102,100,107
C(=C\c1nccc2c1[nH]c1ccccc12)/c1ccccc1,102,109,0,92,100,101
Cc1cccc(C(=O)N2CCN(c3ncnc4c3cnn4-c3ccccc3)CC2)c1,.,114,0,106,107,107
Cc1cc(C)c(-c2noc(C(=O)OC(C)(C)C)c2C(=O)OC(C)(C)C)c(C)c1,93,95,0,95,96,99
Cc1nc(NC(=O)COC(=O)C2CC3CCCC(C2)C3=O)c(Cl)cc1Cl (configuration not stated),98,90,0,103,97,97
O=C(NCCc1ccccc1)C(c1ccccc1F)N(C(=O)c1csnn1)C1CC1 (configuration not stated),?,62,0,?,38*[may fluoresce violet],217*[may fluoresce violet]
COCCn1c(=N)c(C(=O)NCc2ccco2)cc2c(=O)n3ccccc3nc21,66,107,0,94,61,573*
CCOC(=O)N1CCN(C(=S)NC(=O)c2cccc(OC)c2)CC1,97,95,0,92,97,95
CCN(Cc1ccccc1)S(=O)(=O)c1c(C)[nH]c(C)c1C(=O)N1CCCC1,93,87,0,97,97,97
COc1ccc(C2C3=C(CC(C)(C)CC3=O)N(CC(=O)O)C3=C2C(=O)CC(C)(C)C3)cc1OC,105,95,0,111,96,101
Cc1ncc([N+](=O)[O-])n1CC(=O)Nc1ccc(F)cc1,101,89,0,107,102,98
CCCCn1c(SCC(=O)NNC(=O)c2ccccc2)n[nH]c1=O,104,108,0,103,99,107
COc1ccc(OCCOC(=O)c2cc(S(=O)(=O)N3CCOCC3)c(Cl)cc2Cl)cc1,101,106,0,96,98,100
CCCn1c(SCC(=O)NNC(=O)c2ccc(C)cc2)nnc1C(C)C,101,93,0,111,105,98
CNC(=O)COC(=O)c1ccc(Cl)c(S(N)(=O)=O)c1,112,110,0,114,109,111
O=C(NCCCN1CCOCC1)c1cc2c([nH]c3ccccc32)c(-c2cccc(Br)c2)n1,48,100,0,?,19*[may fluoresce violet],344*[may fluoresce violet]
Cc1oc2c(CN3CCCC(C)C3)c(O)ccc2c(=O)c1-c1ccccc1 (configuration not stated),56,99,0,94,50,253*
CC(C)(C)OC(=O)C[C@@H]1C/C=C\C[C@H](CC(=O)NCCO)C(=O)NC[C@H](c2ccccc2)OC1=O,96,101,0,93,95,103
Cc1cc(-c2cc(C(=O)NC3CCCC3)on2)nc(NCC2CC2)n1,82,125,0,98,97,93
COc1ccc2c(c1)CCN1C2CCN2C(=O)CCC21 (configuration not stated),93,88,0,94,101,99
CCc1oc2ccccc2c1C(=O)CCN1CCCCC1,92,154*,0,81,97,79
COc1cc(C(C(=O)NC(C)(C)C)N(C(=O)CNC(=O)c2cccs2)c2cccnc2)cc(OC)c1OC (configuration not stated),94,90,0,98,96,95
CCOC(=O)c1sc2c(c1C)c(=O)n(CCO)c(=O)n2Cc1ccccc1,97,88,0,97,102,102
SMILES,AGP1 TOR yeast,LAP4 TOR yeast,Efflux pump mplx,CIT2 TOR yeast,RPL19A-GFP yeast,MEP2 TOR yeast
N=c1c(C(=O)NC2CCCC2)cc2c(=O)n3ccccc3nc2n1CC1CCCO1 (configuration not stated),?,82,0,?,?,202*[may fluoresce red and violet]
O=C(N/N=C/c1ccncc1)NC12CC3CC(CC(C3)C1)C2,105,112,0,99,98,101
CCOc1ccc(N(C)S(=O)(=O)c2ccc(C)c(C(=O)Nc3nnc(C4CC4)s3)c2)cc1,96,88,0,97,95,91
COc1cc(OC)cc(C(=O)NC(=S)N(Cc2ccccc2)C(C)C)c1,99,88,0,104,108,101
Cc1c(Nc2c3ccccc3nc3ccccc23)c(=O)n(-c2ccccc2)n1C,69,94,0,93,88,108
COC(=O)Cc1ccc(OCc2ccc(Cl)nc2)cc1,76,163*,0,57,75,74
CC(=O)N(Cc1cc2ccccc2[nH]c1=O)c1ccc(C)cc1,103,105,0,104,108,113
COC(=O)N/N=C/c1cc(C)n(-c2cccc3ccccc23)c1C,19,75,0,?,44*[may fluoresce violet],144
O=C(CNC(=S)N(Cc1ccccc1F)C1CCCCC1)NCCCN1CCOCC1,?,86,0,?,56,317*[may fluoresce violet]
COc1ccc(N(CCC(=O)Nc2ccccc2F)S(=O)(=O)c2ccc(C)cc2C)cc1,105,99,0,99,97,99
COC(=O)c1ccc(NC(=O)c2ccc(NC(=O)c3ccco3)cc2)cc1,91,86,11*,98,101,100
Cc1nnc(N2C(=O)c3cccc4c([N+](=O)[O-])ccc(c34)C2=O)s1,82,116,2.1*,106,102,149
O=C(CN(Cc1ccccc1Cl)C(=O)c1csnn1)NCc1ccc(F)cc1,99,99,0,98,100,103
CN1C=CC=C/C1=C1\SC(=S)N(N)C1=O,?,68,0,?,44*[may fluoresce violet],293*[may fluoresce violet]
CCN(CC)CCNC(=O)C1CCC(=O)N(c2ccc(OC)cc2)C1c1ccc(F)cc1 (configuration not stated),20,91,0,?,58,230*[may fluoresce violet]
CC(NC(=O)C1CCC(CNS(=O)(=O)c2ccccc2)CC1)c1ccccc1 (configuration not stated),124,132,0,122,68,311*
O=C(Nc1ccccc1NC(=O)c1ccco1)c1ccccc1,?,76,0,?,41*[may fluoresce violet],495*[may fluoresce violet]
